In assay [1] the target is Rap guanine nucleotide exchange factor 3 (Homo sapiens) (UniProt O95398). Nature of the assay: Confirmatory qHTS for agonist of cAMP-regulated guanine nucleotide exchange factor 3 (EPAC1) (AID 1645881).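 Also: EPAC1 catalysed release of BODIPY-GDP from Rap1B seen as fluorescence loss; 100% = effect of cAMP agonist control; nearly all actives have a fitted effect of over 75% in size.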 On the technique in general: In qHTS, concentration-response curves come from the screen itself.
The target in assay [2] is Rap guanine nucleotide exchange factor 4 (Homo sapiens) (UniProt Q8WZA2). Nature of the assay: Confirmatory qHTS for agonist of cAMP-regulated guanine nucleotide exchange factor 4 (EPAC2) (AID 1645884).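 Also: nucleotide exchange releases bodipy-GDP from Rap1 and this lowers its fluorescence; % is scaled to controls: 0 for no effect and ±100 for the full control effect; nearly all actives have a fitted effect of over 65% in size.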
Assay [3] shares this target. The experiment in a line: Confirmatory qHTS for antagonist of cAMP-regulated guanine nucleotide exchange factor 4 (EPAC2) (AID 1645885). Also: nearly all actives have a fitted effect of over 25% in size. Also: potency is read from the fitted curve at half-maximal effect. As to activity change, negative = inhibition: % is scaled to controls: 0 for no effect and ±100 for the full control effect.
Assay [4] has as its target Rap guanine nucleotide exchange factor 3 (Homo sapiens) (UniProt O95398). The experiment in a line: Counterscreen qHTS for antagonist of cAMP-regulated guanine nucleotide exchange factor 3 (EPAC1) (AID 1645888).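 Also: fluorescence loss as bound BODIPY-GDP is released from Rap1B; % of control where 0% means no effect.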 In a few lines:
(§1)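 Rap1B–BODIPY-GDP (250 nM) with 50 uM GDP; compounds pin-transferred to 9.74 nM–152 uM final (activator) or from 7.32 nM upwards (inhibitor). Fluorescence Ex/Em 480/540 nm read at 5 and 30 min, then after adding cAMP or buffer, at room temperature.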
(In general: A counterscreen serves to expose hits that act by an unwanted route or on another target.)

Assay [5] shares this target. Nature of the assay: Counterscreen qHTS for agonist of cAMP-regulated guanine nucleotide exchange factor 3 (EPAC1) (AID 1645889). Also: % of control where 0% means no effect; nearly all actives have a fitted effect of over 40% in size. In a few lines: as §1

Results filed as inconclusive are left out. A number with no mark means an inactive call. Calls of active or inactive are those of the source. Calls follow the shape of the dose curve; as a rule, active = well fitted curve in the direction sought with a large enough effect; inconclusive = small, poorly fitted or top-dose-only effect, or another doubt; inactive = no such curve, though single readings can be large; an effect the other way counts as inactive or inconclusive.

Chain of Rap guanine nucleotide exchange factor 4 (Homo sapiens) (Q8WZA2 whole entry, looked up): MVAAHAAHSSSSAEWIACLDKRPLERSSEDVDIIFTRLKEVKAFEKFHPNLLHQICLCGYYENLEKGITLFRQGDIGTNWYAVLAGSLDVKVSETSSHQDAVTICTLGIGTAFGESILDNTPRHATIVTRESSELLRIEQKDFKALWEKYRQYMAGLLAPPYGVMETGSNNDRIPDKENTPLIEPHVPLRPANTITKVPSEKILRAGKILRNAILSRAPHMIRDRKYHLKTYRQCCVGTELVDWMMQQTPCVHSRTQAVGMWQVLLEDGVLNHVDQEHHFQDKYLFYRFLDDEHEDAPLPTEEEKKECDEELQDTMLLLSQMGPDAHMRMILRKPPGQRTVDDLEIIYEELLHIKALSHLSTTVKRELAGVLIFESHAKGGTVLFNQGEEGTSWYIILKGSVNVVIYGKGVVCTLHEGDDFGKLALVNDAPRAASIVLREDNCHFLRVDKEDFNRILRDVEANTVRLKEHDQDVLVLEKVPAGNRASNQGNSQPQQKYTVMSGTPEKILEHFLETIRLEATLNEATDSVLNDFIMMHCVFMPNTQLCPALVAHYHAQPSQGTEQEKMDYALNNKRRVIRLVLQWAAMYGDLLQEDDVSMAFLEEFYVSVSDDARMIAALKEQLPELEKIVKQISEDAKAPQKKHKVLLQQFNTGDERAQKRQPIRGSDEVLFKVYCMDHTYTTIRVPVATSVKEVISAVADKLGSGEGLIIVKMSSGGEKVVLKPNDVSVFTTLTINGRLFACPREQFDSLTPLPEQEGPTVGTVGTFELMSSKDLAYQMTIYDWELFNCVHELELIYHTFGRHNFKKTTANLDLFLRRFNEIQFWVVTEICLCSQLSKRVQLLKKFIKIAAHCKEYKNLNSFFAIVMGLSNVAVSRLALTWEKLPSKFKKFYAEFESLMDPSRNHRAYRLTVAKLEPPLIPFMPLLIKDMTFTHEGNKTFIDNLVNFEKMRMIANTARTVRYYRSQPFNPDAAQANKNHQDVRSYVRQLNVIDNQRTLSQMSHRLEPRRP
Chain of Rap guanine nucleotide exchange factor 3 (Homo sapiens) (O95398 whole entry, looked up): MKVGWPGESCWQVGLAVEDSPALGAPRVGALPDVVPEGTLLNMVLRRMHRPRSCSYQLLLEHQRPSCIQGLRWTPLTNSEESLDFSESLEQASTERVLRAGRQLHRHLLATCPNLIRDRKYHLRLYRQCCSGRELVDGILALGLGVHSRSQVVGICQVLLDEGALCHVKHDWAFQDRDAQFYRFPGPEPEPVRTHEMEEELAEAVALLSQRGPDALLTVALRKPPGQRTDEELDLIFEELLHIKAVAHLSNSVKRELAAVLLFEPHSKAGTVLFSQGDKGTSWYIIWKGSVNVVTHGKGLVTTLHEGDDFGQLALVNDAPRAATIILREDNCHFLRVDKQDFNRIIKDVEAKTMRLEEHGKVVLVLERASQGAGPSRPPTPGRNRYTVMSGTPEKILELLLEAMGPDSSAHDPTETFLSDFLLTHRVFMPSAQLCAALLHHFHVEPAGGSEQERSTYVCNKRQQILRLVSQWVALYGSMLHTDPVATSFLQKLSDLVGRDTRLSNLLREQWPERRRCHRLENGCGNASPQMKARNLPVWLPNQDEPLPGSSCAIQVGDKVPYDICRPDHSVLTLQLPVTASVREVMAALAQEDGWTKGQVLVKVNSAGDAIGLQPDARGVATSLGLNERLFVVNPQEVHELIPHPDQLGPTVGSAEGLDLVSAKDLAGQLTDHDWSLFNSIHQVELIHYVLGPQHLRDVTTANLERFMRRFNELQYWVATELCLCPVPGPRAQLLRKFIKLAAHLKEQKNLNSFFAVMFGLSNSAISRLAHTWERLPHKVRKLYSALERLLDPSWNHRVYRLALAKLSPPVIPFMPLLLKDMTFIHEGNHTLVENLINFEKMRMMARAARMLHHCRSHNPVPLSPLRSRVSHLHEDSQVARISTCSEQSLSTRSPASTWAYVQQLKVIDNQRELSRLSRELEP

Regarding `Cc1ccc(N(Cc2cccs2)C(=O)c2ccco2)cc1`, the Potency result in assay [1], in assay [2], in assay [3], in assay [4] and in assay [5] was “inactive” in each case.

With `O=C(Nc1nc2ccccc2[nH]1)C1CCN(S(=O)(=O)c2cccs2)CC1`, the Potency result in assay [1], in assay [2], in assay [3], in assay [4] and in assay [5] was “inactive” throughout.

For the molecule `CCN(C(=O)Cn1c(=O)oc2cc(Cl)ccc21)c1cccc(C(F)(F)F)c1`, the Potency entry in assay [1], in assay [2], in assay [3], in assay [4] and in assay [5] was “inactive” in each case.

With `COc1ccc(NC(=O)CSc2nc3sc4c(c3c(=O)n2-c2ccc(OC)cc2)CCN(C)C4)cc1`, the Potency result in assay [1] and in assay [3] was “inactive” throughout. In addition, the activation was -8.15% [at 17.1 µM, percent relative to cAMP agonist control] in assay [2] and 31.5% [at 30.8 µM] in assay [5]. Also, in assay [4], the activity change, negative = inhibition was -8.97% [at 30.8 µM].

Consider `COc1ccc(OCC(=O)NCc2ccc3c(c2)CCN3C(=O)c2cccc(C)c2)cc1`, for which the Potency entry in assay [1], in assay [2], in assay [3], in assay [4] and in assay [5] was “inactive” throughout.

As for `O=C(O)C(Cc1c[nH]c2ccccc12)NS(=O)(=O)c1ccc2ccccc2c1` (stereo not given), the Potency result in assay [1], in assay [2], in assay [3], in assay [4] and in assay [5] was “inactive” throughout.

For `CCOc1ccc(C(=O)N/N=C/c2cc(Cl)ccc2[N+](=O)[O-])cc1`, the Potency entry in assay [1] and in assay [3] was “inactive” throughout. Further, the activation in assay [2] is 3.37% [at 17.1 µM, percent relative to cAMP agonist control]; in assay [5], 15.5% [at 30.8 µM]. In assay [4], the activity change, negative = inhibition is -12.2% [at 30.8 µM].

Take `Cc1cc(NS(=O)(=O)c2ccc(Nc3nc(-c4ccc(O)cc4)cs3)cc2)no1`: the Potency entry in assay [1], in assay [2], in assay [4] and in assay [5] was “inactive” in each case. Moreover, the Potency in assay [3] is 26.9 µM (active).

Regarding `COC1=C(Nc2ccc(O)cc2)C(=O)c2ccccc2C1=O`, the Potency result in assay [1] and in assay [3] was “inactive” throughout. Further, the activation in assay [2] is 5% [at 17.1 µM, percent relative to cAMP agonist control]; in assay [5], 25.2% [at 30.8 µM]. Moreover, in assay [4], the activity change, negative = inhibition is 4.79% [at 30.8 µM].

Take `Cn1c(SCC(=O)Nc2ccc(C(=O)O)cc2)nc2scc(-c3ccccc3Cl)c2c1=O`: the Potency entry in assay [1], in assay [2], in assay [4] and in assay [5] was “inactive” each time. Besides, the Potency in assay [3] is 42.6 µM (active).

As for `Cc1c([N+](=O)[O-])cnc(Sc2ccccc2)c1[N+](=O)[O-]`, the Potency entry in assay [1], in assay [2], in assay [3], in assay [4] and in assay [5] was “inactive” each time.

Consider `O=C(O)CN1C(=O)/C(=C\c2cc([N+](=O)[O-])ccc2OCc2ccccc2Cl)SC1=S`, for which the Potency result in assay [1] and in assay [3] was “inactive” in each case. Also, the activation was 2.47% [at 17.1 µM, percent relative to cAMP agonist control] in assay [2] and 29.5% [at 30.8 µM] in assay [5]. For the same molecule, in assay [4], the activity change, negative = inhibition was -20.4% [at 30.8 µM].

Turning to `O=C(CSc1nc(-c2cccs2)nc2cc(=O)[nH]n12)Nc1cccc(C(F)(F)F)c1`, the Potency result in assay [1], in assay [2], in assay [4] and in assay [5] was “inactive” throughout. Moreover, the outcome in assay [3] is “inactive [at 12.7 µM]”.

As for `COc1ccccc1C(CCN(Cc1ccccc1)C(C)=O)c1ccco1` (stereo not given), the Potency result in assay [1] and in assay [3] was “inactive” each time. Besides, the activation is 8.17% [at 17.1 µM, percent relative to cAMP agonist control] in assay [2] and 10.4% [at 30.8 µM] in assay [5]. In addition, the activity change, negative = inhibition in assay [4] is -15.7% [at 30.8 µM].

As for `CCCCn1c(N)c(N(CCC(C)C)C(=O)c2ccc(COc3ccccc3)o2)c(=O)[nH]c1=O`, the Potency entry in assay [1] and in assay [3] was “inactive” each time. For the same molecule, the activation was 1.71% [at 17.1 µM, percent relative to cAMP agonist control] in assay [2] and 7.33% [at 30.8 µM] in assay [5]. The activity change, negative = inhibition in assay [4] was 1.42% [at 30.8 µM].

With `O=C(O)c1ccccc1NC(c1ccccc1)c1ccc(Cl)cc1` (stereo not given), the Potency entry in assay [1], in assay [2], in assay [3], in assay [4] and in assay [5] was “inactive” each time.

On to `O=C(/C=C/c1ccc(Br)o1)NCc1ccccc1`, for which the Potency entry in assay [1] and in assay [3] was “inactive” throughout. Also, the activation was -1.62% [at 17.1 µM, percent relative to cAMP agonist control] in assay [2] and 21.3% [at 30.8 µM] in assay [5]. Further, the activity change, negative = inhibition in assay [4] is 13% [at 30.8 µM].

For `C=CCn1c(C)cc(C2=NNC(=Nc3ccc(C)cc3)SC2)c1C`, the Potency result in assay [1], in assay [2], in assay [3], in assay [4] and in assay [5] was “inactive” in each case.

For the molecule `CC(=O)NS(=O)(=O)c1ccc(Nc2ccc([N+](=O)[O-])c3nonc23)cc1`, the Potency result in assay [1] and in assay [3] was “inactive” each time. The activation in assay [2] is 14.6% [at 17.1 µM, percent relative to cAMP agonist control]; in assay [5], 1.5% [at 30.8 µM]. The activity change, negative = inhibition in assay [4] is -18.4% [at 30.8 µM].

For the molecule `O=[N+]([O-])c1ccc(-n2nnnc2-c2ccccc2)c([N+](=O)[O-])c1`, the Potency entry in assay [1], in assay [2], in assay [3], in assay [4] and in assay [5] was “inactive” throughout.

Regarding `COc1cc2c(c(OC)c1OC)-c1c(cc(OC)c(OC)c1OC)C[C@H](C)[C@H](C)C2`, the Potency entry in assay [1] and in assay [3] was “inactive” throughout. Besides, the activation in assay [2] is 7.13% [at 17.1 µM, percent relative to cAMP agonist control]; in assay [5], 23.6% [at 30.8 µM]. The activity change, negative = inhibition in assay [4] was -11.3% [at 30.8 µM].
